For some assays here: Results with a measured potency or affinity are listed apart.
Legend:
Parameters in all cases: scale not given: direction of the effect not stated beside the values
[1] = biological target: Protein translocase subunit SecA (Escherichia coli (strain K12)) (UniProt P10408); test: Assay to Identify E. coli SecA ATPase Inhibitors; format: functional; conditions: 30 µM
[2] = biological target: T1, Ubiquitin-activating enzyme e1, putative (Leishmania donovani (strain BPK282A1)) (UniProt E9BSI1); test: Leishmania donovani Ubiquitin Activating Enzyme (LdE1); format: functional; conditions: 30 µM
T1 sequence (whole entry): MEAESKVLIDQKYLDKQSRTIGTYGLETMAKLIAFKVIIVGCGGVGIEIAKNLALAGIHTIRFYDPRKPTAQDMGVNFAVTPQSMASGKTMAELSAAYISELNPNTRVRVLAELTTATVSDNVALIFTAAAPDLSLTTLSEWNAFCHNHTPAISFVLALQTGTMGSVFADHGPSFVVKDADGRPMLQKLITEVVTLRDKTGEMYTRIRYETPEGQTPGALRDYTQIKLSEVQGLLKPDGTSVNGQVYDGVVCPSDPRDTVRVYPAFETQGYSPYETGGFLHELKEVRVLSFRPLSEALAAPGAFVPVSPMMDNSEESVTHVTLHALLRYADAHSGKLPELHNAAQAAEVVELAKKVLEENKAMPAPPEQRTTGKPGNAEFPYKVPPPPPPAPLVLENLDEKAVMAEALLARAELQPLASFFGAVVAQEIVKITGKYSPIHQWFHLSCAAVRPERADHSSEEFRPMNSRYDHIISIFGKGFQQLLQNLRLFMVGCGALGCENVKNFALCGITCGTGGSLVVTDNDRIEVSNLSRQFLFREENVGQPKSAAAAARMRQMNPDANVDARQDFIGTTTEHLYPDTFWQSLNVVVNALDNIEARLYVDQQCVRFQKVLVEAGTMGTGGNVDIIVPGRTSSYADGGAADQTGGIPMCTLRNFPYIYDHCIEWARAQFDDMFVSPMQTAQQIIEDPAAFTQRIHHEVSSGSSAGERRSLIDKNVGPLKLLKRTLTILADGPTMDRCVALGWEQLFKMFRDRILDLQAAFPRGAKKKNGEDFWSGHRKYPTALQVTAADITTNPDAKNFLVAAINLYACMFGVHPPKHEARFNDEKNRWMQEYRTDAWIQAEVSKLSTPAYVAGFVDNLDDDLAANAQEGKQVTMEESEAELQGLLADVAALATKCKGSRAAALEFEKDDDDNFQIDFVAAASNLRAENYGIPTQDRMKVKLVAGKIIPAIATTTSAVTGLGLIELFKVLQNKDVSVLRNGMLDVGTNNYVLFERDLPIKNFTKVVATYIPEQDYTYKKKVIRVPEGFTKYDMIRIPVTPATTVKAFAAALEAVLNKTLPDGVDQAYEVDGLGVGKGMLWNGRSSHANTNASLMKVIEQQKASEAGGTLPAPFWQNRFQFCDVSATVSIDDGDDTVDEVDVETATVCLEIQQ

[3] = biological target: AMP-activated protein kinase, AMPK (Homo sapiens) (UniProt P54646+O43741+P54619+Q9UGJ0+Q9Y478+Q13131+Q9UGI9); test: AMP-dependent Kinase enzyme assay. An in vitro enzyme assay that detects ADP turnover that is directly proportional to AMPK activity. This uses naive AMPK that is activated during the assay with MK-8722; format: functional; conditions: 30 µM
[4] = biological target: Sialic acid-binding Ig-like lectin 9 (Homo sapiens) (UniProt Q9Y336); test: Hs-Siglec9 ALPHAscreen SOP 20170721; conditions: 10 µM
Chain of Sialic acid-binding Ig-like lectin 9 (Homo sapiens) (Q9Y336 whole entry): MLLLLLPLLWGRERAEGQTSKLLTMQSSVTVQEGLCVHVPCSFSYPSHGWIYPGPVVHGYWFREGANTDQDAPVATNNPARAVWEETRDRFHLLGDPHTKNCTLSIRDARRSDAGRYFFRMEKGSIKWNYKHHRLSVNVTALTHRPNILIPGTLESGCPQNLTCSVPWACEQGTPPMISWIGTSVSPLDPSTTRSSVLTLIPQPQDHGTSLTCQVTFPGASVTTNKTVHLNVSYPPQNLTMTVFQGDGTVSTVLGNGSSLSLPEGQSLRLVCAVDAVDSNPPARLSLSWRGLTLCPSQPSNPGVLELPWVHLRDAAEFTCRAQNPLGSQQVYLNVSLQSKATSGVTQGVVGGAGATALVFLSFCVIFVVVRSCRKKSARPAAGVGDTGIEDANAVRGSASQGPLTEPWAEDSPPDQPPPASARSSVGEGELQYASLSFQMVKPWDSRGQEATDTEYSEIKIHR

[5] = test system: Trypanosoma cruzi; test: Trypanosoma cruzi phosphomannomutase and mannose-1-phosphate guanylyltransferase assay; format: functional; conditions: 10 µM
[6] = biological target: T2, Arginase-2, mitochondrial (Homo sapiens) (UniProt P78540); test: in vitro enzyme assay to detect the production of urea directly proportional to the activity of Arginase II; format: functional; conditions: 33.3 µM; note: in the data most compounds retested in dose-response had high values
T2 sequence (whole entry): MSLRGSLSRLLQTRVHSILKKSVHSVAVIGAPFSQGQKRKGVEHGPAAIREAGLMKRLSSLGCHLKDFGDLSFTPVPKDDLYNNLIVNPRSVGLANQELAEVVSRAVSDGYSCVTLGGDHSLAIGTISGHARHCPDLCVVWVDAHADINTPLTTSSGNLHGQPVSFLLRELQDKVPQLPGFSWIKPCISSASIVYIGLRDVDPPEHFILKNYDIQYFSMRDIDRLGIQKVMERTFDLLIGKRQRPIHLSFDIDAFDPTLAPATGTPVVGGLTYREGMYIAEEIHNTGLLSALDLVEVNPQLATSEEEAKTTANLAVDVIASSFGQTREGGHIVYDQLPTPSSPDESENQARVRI

[7] = biological target: T3, Proteasome subunit beta (Trypanosoma cruzi) (UniProt O96673); test: Trypanosoma cruzi proteasome chymotrypsin-like activity (TcProtChymo) assay.; note: in the data most compounds retested in dose-response had high values; format: functional; conditions: 9.37 µM
T3 sequence (whole entry): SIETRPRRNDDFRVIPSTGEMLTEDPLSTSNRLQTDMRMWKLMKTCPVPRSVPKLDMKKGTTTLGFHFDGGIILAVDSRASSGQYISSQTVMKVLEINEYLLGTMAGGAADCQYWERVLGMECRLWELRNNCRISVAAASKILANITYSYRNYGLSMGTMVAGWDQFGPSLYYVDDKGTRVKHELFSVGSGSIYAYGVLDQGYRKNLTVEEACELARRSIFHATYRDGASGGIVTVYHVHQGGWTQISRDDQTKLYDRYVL

[8] = species on record: Homo sapiens; test: To identify inhibition of the IFN signalling (Jak-Stat) pathway via expression of an eGFP reporter gene under the control of an IFN-stimulated response element (ISRE) containing MxA promoter.; format: functional; conditions: 30 µM
[9] = biological target: T4, Tyrosyl-tRNA synthetase, putative (Trypanosoma cruzi (strain CL Brener)) (UniProt Q4DSP6); test: Trypanosoma cruzi tyrosyl tRNA synthetase (TcYRS) _High Tyrosine SOP; format: functional; conditions: 30 µM; note: in the data most compounds retested in dose-response had high values
T4 sequence (whole entry): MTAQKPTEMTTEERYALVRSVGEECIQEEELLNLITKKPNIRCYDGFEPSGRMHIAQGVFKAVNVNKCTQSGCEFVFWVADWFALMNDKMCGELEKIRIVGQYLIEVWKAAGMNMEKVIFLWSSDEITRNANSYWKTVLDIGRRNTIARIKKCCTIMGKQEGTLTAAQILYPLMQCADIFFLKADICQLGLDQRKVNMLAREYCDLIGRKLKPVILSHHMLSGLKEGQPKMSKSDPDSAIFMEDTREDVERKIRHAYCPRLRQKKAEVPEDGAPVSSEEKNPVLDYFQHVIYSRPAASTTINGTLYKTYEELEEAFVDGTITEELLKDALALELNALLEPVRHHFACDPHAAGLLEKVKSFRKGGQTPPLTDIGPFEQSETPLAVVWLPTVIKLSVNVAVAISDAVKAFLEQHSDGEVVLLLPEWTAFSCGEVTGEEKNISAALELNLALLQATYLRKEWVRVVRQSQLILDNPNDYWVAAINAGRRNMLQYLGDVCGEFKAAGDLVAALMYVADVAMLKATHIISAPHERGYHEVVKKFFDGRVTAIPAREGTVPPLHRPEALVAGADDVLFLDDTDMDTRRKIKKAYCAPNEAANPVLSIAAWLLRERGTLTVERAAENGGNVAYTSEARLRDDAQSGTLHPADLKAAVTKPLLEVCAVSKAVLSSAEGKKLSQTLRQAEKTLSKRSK

[10] = biological target: T4, Tyrosyl-tRNA synthetase, putative (Trypanosoma cruzi (strain CL Brener)); test: Trypanosoma cruzi tyrosyl tRNA synthetase (TcYRS) SOP; format: functional; conditions: 30 µM
[11] = biological target: Chromo domain-containing protein 1 (Saccharomyces cerevisiae (strain ATCC 204508 / S288c) (Baker's yeast)) (UniProt P32657); test: ScCHD-1 Enzyme Inhibition Assay; format: functional; conditions: 30 µM; note: in the data most compounds retested in dose-response had high values
Chain of Chromo domain-containing protein 1 (Saccharomyces cerevisiae (strain ATCC 204508 / S288c) (Baker's yeast)) (P32657 whole entry, the tested form may be a part): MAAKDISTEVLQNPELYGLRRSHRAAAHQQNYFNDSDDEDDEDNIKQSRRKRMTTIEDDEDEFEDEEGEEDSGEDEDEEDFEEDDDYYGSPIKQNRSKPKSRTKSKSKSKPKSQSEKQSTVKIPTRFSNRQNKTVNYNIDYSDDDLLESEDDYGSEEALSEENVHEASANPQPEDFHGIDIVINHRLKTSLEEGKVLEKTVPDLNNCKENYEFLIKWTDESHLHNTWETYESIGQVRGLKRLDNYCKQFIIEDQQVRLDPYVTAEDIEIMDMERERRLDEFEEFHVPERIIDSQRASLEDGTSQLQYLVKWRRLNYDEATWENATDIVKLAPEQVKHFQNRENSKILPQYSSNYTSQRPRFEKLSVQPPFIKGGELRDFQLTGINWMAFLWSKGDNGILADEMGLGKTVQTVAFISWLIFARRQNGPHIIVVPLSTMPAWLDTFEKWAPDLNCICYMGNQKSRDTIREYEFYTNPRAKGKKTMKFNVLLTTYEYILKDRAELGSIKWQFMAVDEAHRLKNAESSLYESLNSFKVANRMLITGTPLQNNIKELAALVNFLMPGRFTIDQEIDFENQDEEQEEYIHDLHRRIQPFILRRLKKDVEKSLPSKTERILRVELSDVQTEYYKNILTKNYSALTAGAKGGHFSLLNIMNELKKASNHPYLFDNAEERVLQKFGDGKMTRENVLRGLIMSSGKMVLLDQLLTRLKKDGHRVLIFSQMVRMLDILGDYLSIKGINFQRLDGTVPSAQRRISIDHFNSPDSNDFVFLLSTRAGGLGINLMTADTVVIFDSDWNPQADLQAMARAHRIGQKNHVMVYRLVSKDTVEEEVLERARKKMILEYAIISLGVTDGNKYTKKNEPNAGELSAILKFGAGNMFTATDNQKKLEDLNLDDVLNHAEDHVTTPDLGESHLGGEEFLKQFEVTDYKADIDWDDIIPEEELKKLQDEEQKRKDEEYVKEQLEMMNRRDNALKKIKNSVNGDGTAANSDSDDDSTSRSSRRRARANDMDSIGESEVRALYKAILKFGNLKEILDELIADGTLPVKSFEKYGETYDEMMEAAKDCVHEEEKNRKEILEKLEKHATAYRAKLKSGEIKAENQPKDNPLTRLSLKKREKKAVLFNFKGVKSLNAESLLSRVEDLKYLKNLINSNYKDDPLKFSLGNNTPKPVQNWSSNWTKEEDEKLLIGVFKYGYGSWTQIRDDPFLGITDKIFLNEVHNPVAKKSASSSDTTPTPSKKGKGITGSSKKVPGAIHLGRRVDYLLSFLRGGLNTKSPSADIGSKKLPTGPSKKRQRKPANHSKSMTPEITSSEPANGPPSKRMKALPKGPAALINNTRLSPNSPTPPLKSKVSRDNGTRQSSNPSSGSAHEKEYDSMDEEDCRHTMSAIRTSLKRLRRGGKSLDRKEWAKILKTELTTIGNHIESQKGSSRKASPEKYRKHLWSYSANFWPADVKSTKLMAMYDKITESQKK

Chain of Protein translocase subunit SecA (Escherichia coli (strain K12)) (P10408 whole entry): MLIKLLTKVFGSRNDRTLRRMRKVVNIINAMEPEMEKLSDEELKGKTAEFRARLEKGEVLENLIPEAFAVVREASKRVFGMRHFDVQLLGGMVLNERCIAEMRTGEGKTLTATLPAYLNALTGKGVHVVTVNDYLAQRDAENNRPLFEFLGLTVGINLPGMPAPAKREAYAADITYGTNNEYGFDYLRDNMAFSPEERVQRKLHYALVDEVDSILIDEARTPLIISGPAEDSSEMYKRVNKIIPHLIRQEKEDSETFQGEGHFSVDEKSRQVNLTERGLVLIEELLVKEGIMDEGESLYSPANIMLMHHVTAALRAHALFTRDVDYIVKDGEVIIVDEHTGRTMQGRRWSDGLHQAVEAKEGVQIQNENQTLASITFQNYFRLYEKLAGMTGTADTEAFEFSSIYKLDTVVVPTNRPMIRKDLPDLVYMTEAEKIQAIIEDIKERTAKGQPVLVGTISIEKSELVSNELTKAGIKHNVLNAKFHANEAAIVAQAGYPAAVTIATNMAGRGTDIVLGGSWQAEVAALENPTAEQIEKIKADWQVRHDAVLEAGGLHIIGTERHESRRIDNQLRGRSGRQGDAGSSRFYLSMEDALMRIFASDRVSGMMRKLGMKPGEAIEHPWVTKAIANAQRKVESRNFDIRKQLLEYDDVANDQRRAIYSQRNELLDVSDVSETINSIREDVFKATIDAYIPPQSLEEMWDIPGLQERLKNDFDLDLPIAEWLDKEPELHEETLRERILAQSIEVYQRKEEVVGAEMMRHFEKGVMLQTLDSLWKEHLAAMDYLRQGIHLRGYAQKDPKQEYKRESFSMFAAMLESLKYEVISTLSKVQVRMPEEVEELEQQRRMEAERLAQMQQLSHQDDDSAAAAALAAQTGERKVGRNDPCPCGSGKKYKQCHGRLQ

| SMILES | Percent Effect [1] [%] | Percent Effect [2] [%] | Percent Effect [3] [%] | Percent Effect [4] [%] | Percent Effect [5] [%] | Percent Effect [6] [%] | Percent Effect [7] [%] | Percent Effect [8] [%] | Percent Effect [9] [%] | Percent Effect [10] [%] | Percent Effect [11] [%] |
| --- | --- | --- | --- | --- | --- | --- | --- | --- | --- | --- | --- |
| CCCc1n[nH]c(C2CN(CCNS(=O)(=O)CC)CCO2)n1 (configuration not stated) | -1.25 | 19 | 4.75 | -2.28 | -0.718 | 1.5 | 12.9 | 18.3 | 8.33 | 15.2 | -20.1 |
| CS(=O)(=O)NC1CCc2c(ccc(=O)n2CC2CC2)C1 (configuration not stated) | -2.67 | 10.7 | 7.1 | 2.38 | -3.54 | 2.56 | 10.7 | -2.08 | 6.38 | 14.1 | 0.517 |
| O=C(NCCc1nnc2n1CCC2)NCC1(c2cccc(F)c2)CC1 | -7.67 | -5.26 | 5.7 | -1.62 | 2.43 | 0 | -1.44 | -9.73 | 2.13 | 5.2 | 1.42 |
| Cn1cc(CNC2CCCN(Cc3noc(C4CC4)n3)C2)cn1 (configuration not stated) | -1.45 | 13.2 | 1.88 | -6.33 | -4.51 | 5.75 | 18.7 | 28.1 | 2.45 | 12.2 | -11.8 |
| CCCOCC(=O)NC1CCc2nc(C)cn2C1 (configuration not stated) | -4.43 | 5.26 | 8.68 | 1.69 | -2.04 | -9.47 | 17.2 | 0.806 | 7.45 | 13 | -0.543 |
| Cc1cccc(CN2C(=O)CC[C@@H]3[C@H]2CCN3CC2CCOCC2)n1 | -3.19 | 16 | 1.45 | -4.46 | 2.36 | 0.699 | 14 | -19.1 | 5.32 | 11.5 | -4.59 |
| N#Cc1ccc(OCCCN2CCc3cncnc3C2)cc1 | -5.04 | 5.06 | -14.8 | 5.6 | -3.68 | -3.04 | -6.14 | 18.3 | -0.493 | 11.4 | -4.55 |
| O=C(CCc1nccs1)N1CCN(c2cccnn2)CC1 | -4.08 | 10.4 | 4.08 | 3.62 | 2.84 | -0.21 | -0.404 | 13.5 | 5.71 | 9.41 | -12.4 |
| CN(C)C(=O)N1C[C@@H]2CC[C@H](C1)N(Cc1ccc3nsnc3c1)C2 | -2.91 | -1.39 | -8.41 | -5.35 | -2.04 | 4.42 | 13.2 | -11.8 | 0 | 2.56 | -0.102 |
| Cc1cc(C(=O)N2CC[C@@H]3CN(c4ncccn4)CCO[C@@H]3C2)c(C)o1 | -0.56 | 16.2 | -3.77 | -14.6 | 0.0978 | 6.69 | 29 | -4.39 | 6.49 | 20.5 | -4.19 |
| Cc1ccc(C(=O)N2CCc3c(CNS(C)(=O)=O)cncc3C2)o1 | 3.13 | 2.67 | 5.83 | 1.5 | -6.37 | -55 | 8.72 | 4.16 | 3.12 | 5 | -7.04 |
| COc1ccccc1[C@@H]1CN(Cc2cc(C(C)(C)C)[nH]n2)C[C@H]1C(=O)O | -3.72 | 18.1 | -4.78 | 2.73 | 4.18 | 5.3 | 20.2 | 0.766 | 5.26 | 10.3 | -3.34 |
| Cc1cc(C[S+]([O-])CC(=O)Nc2c(C)cccc2C)no1 (configuration not stated) | -7.01 | 18.2 | 15.8 | 7.26 | 0.187 | 4.63 | 2.03 | 5.44 | 8.74 | 9.76 | -3.01 |
| Cc1nn(C)c(N(C)C)c1CNCC(O)c1ccccc1 (configuration not stated) | -0.702 | 2.74 | -3.51 | -6.11 | -4.31 | 3.64 | 16.1 | -8.18 | 3.23 | 10 | -3.32 |
| COCCN(C)CC(=O)N1C[C@H]2CC[C@@H]1CN(C(=O)c1ccncc1)C2 | -4.1 | 5.33 | -2.28 | 3.27 | -5.75 | 1.56 | 17.1 | 27.7 | 6.01 | 13.6 | -5.9 |
| COCCN1CCc2cc(C(=O)N(C)C)c(NC(C)C)nc2CC1 | -0.676 | 8.11 | -3.33 | -5.3 | -2.25 | 0.248 | 0.429 | -3.78 | -10.8 | 3.7 | -3.16 |
| CCc1c(C(=O)N2CCN(CC(N)=O)CC2)cnn1C(C)(C)C | -6.88 | 13.2 | -1.82 | 18.1 | 5.32 | 3.6 | 11.9 | -6.74 | 4.43 | 11.1 | -7.68 |
| CC(NC(=O)COc1nc(C(C)(C)C)no1)c1ccco1 (configuration not stated) | -6.83 | 2.7 | 5.6 | 2.63 | 4.25 | 2.86 | 3.45 | -3.88 | 4.76 | 9.76 | -1.56 |
| CCc1nnsc1C(=O)NC1CCN(c2ccccn2)CC1 | -1.79 | 18.9 | 1.62 | 8.18 | 5.38 | 21.1 | 15 | 15.5 | 3.23 | 16.1 | -7.21 |
| Cc1ccc2c(n1)N(CCn1cccn1)CCN(C(=O)CC1CC1)C2 | -3.68 | 5.41 | -9.57 | 3.09 | -4.4 | 1.74 | 10.6 | 10.3 | -5.38 | 11.1 | -7.62 |
| Cc1cccc(C(=O)NCc2ccnc(N(C)C)c2)n1 | 1.73 | -5.2 | 2.32 | 6.58 | -3.04 | 2.32 | 3.15 | 15.9 | 0 | -37.6 | 8 |
| O=C(CCCOc1ccc(F)cc1)N1CCCC(n2cccn2)C1 (configuration not stated) | -2.63 | 13 | 4.56 | 2.38 | -3.82 | 2.74 | 6.71 | 15.8 | 2.86 | 11.8 | -14.5 |

Source: ChEMBL document CHEMBL3988442, “University of Dundee, Small-Polar-MMV Screening Library” (2021)
